Measured values reported in the supplement of paper PMC3334620.
The full ranking holds about 33,000 sequences; the median of “E-score (-0.5 to 0.5)” is about -0.054, and the highest 2% start at about 0.35. For the sample, the highest values were picked, then their nearest neighbours and some sequences at random.

biological target: T1, Stb5 (UniProt P38699); assay: PBM E-score (8-mer binding enrichment) (E-score (-0.5 to 0.5)); higher = stronger / more preferred TF binding; settings: protein concentration: 200 nM; construct: GST-full length
T1 sequence: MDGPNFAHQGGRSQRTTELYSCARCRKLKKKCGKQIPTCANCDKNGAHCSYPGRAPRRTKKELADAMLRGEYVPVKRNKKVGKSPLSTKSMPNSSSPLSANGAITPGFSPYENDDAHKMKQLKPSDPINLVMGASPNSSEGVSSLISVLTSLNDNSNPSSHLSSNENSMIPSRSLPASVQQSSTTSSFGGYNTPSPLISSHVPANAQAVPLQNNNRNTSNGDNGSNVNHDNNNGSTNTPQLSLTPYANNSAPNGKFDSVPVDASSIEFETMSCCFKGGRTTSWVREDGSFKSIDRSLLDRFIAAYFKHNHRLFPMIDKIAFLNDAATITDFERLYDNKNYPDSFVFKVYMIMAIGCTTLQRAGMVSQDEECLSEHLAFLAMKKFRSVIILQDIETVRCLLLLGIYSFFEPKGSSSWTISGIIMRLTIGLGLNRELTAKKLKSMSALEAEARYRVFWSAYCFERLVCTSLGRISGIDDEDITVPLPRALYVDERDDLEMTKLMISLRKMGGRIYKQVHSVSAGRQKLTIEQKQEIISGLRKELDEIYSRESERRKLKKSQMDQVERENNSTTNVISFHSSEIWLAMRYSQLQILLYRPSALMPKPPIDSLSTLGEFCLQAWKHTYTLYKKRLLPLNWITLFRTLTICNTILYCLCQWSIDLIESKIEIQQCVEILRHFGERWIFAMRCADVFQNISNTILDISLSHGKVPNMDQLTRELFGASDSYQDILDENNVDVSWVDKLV
Experimental: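 Universal 'all 10-mer' protein binding microarrays (Agilent AMADID 015681) probed with GST-tagged S. cerevisiae TFs (full-length or DBD) made by in vitro transcription/translation (PURExpress), about 100-200 nM. Bound TF was detected with fluorescent anti-GST. Each ungapped 8-mer (which stands for itself and its reverse complement) is scored by the PBM enrichment score (E-score), a modified Wilcoxon-Mann-Whitney statistic from -0.5 to +0.5, computed with the Universal PBM Analysis Suite. Scale: above 0.35 generally sequence-specific binding.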

| Sequence | PBM E-score |
| --- | --- |
| AATAAGCA | -0.0559 |
| AAGTGCCA | -0.182 |
| CACCGGGC | 0.375 |
| ATTCGAGG | 0.0182 |
| AGGAGCAT | -0.255 |
| AACCCCGA | 0.473 |
| ACCGATAG | 0.167 |
| ATCGGAGA | 0.33 |
| AGTCCGGG | 0.274 |
| ACCGGTGA | 0.319 |
| ATCCCCGC | 0.453 |
| AGCTCCTC | -0.184 |
| ATACATGG | -0.155 |
| GCGACAGC | 0.105 |
| ACCCCCCT | -0.245 |
| ACCGCCCG | 0.345 |
| AGGAATTA | -0.00087 |
| CGGTATCA | 0.364 |
| AAGCCCTT | -0.131 |
| ATCGGATA | 0.19 |
| CTATTCCC | 0.136 |
| GACCGTCC | 0.21 |
| ACACCGAT | 0.447 |
| CGCCGGCG | 0.428 |
| AATCTGCA | -0.273 |

| Sequence | PBM E-score |
| --- | --- |
| ACGATCCT | -0.231 |
| ATGAAAAC | 0.116 |
| AAAGATCG | -0.0774 |
| ATTGAAAT | -0.0501 |
| ATCCCCCC | -0.0842 |
| ATCGGTCC | 0.396 |
| GAACCCGC | 0.199 |
| CTGGTGCC | 0.0505 |
| CGGGTCTA | 0.412 |
| AAAACCCT | -0.074 |
| CCCGACGC | 0.388 |
| ATGATCGG | 0.297 |
| GCACCGGC | 0.353 |
| CAGCGCCG | 0.299 |
| AGCCGCGC | 0.173 |
| GCTCGGAC | 0.242 |
| ATCGGTGC | 0.324 |
| AAGCCCTG | -0.101 |
| CTGGTGTC | -0.178 |
| CGGATTTC | 0.223 |
| TGTCCCAA | -0.0294 |
| CAATTGTC | -0.0888 |
| GGCGGAAA | 0.227 |
| TAGTCAGA | -0.116 |
| ACCCCGTG | 0.367 |

| Sequence | PBM E-score |
| --- | --- |
| CGCAGCAG | -0.0406 |
| AGCGATGA | 0.0899 |
| ACCGGACA | 0.321 |
| ACAGTTAC | -0.0633 |
| CGTCTAAC | 0.0919 |
| AAATCCGC | 0.354 |
| CGGTGTAA | 0.438 |
| AGGCCCGC | 0.36 |
| CGCCGTTA | 0.356 |
| AGGTACTA | 0.16 |
| AAATCCCA | -0.156 |
| AACCGTTA | -0.101 |
| CTGCTAGA | 0.0321 |
| ATCTACAT | -0.193 |
| AAGAGTGA | -0.258 |
| CCCGACAC | 0.34 |
| ATTAGTCC | 0.248 |
| GAAAGGCA | 0.126 |
| ACACCCGT | 0.162 |
| CCGCCCGC | 0.362 |
| ACGCAGAG | -0.218 |
| AGGCAATA | -0.0408 |
| GGTATTAC | 0.386 |
| GGGGGAAA | 0.165 |
| CGGCGCGA | 0.373 |

| Sequence | PBM E-score |
| --- | --- |
| CACGGACA | 0.211 |
| CGGGGCTA | 0.454 |
| CCCTGCAG | -0.0201 |
| CGGTGCCC | 0.27 |
| GAACCCGA | 0.0501 |
| ATAACTCC | 0.429 |
| CTGTGTCC | 0.136 |
| AGGGCGAG | -0.295 |
| AAAACGCC | 0.368 |
| CTCCGAGC | 0.102 |
| AATGCCGT | 0.425 |
| ACCGGCAC | 0.373 |
| CGGTCTCC | 0.195 |
| ACTTGAGC | -0.28 |
| ACTATCCA | 0.0766 |
| ATAAACCA | -0.078 |
| ACCGGCGA | 0.281 |
| AGGTATTA | 0.212 |
| CTGACCAA | -0.176 |
| TCTGAGCA | -0.254 |
| CTTCTGTA | -0.09 |
| AGCTCCGC | 0.406 |
| AGTCGTAC | -0.189 |
| ATGTGGGC | 0.089 |
| ATTATCCG | 0.359 |

| Sequence | PBM E-score |
| --- | --- |
| CTCGTCCA | -0.102 |
| AAATGCCC | 0.0775 |
| CATCATAG | -0.0501 |
| CCCAGTAA | -0.198 |
| CGACTTAC | 0.0696 |
| CGTGTTAG | 0.0849 |
| ATCGGGCC | 0.297 |
| ACGCGGAC | 0.241 |
| GAGCGGCA | 0.357 |
| GGCCCCGA | 0.23 |
| GCAACTTA | -0.0671 |
| AACCGCAA | 0.12 |
| TAGAAAAA | -0.116 |
| CCCGTCGG | 0.435 |
| AGGAGCAC | -0.252 |
| GACCTCTC | -0.126 |
| TCCACCGA | 0.176 |
| CATCGACG | 0.0157 |
| CATATCAC | 0.0389 |
| ACCTGATA | 0.0218 |
| AGGAACTA | 0.0488 |
| GGCCGCCC | 0.253 |
| AGGTCCTA | 0.0577 |
| CGGAACTC | 0.0793 |
| GGGTTATA | 0.257 |

| Sequence | PBM E-score |
| --- | --- |
| AATCGGGC | 0.209 |
| CGGGCATA | 0.419 |
| AATCCCAA | 0.0066 |
| AACCGCAC | 0.00707 |
| ACCGCCCT | 0.268 |
| CGGTTTTA | 0.41 |
| AGCGGTAG | 0.204 |
| AGACGCCG | 0.399 |
| AGCTCCCG | -0.0713 |
| AAGCTCCG | 0.429 |
| AATGCCCG | 0.362 |
| CTCCGCTA | 0.349 |
| ACCGCACG | 0.153 |
| TGTGATAA | -0.171 |
| AGTCTGTG | -0.27 |
| ATAAAGCC | 0.359 |
| AGAACCAC | 0.0238 |
| ACAGAATC | -0.16 |
| CCGCTCGA | 0.328 |
| ATCTGGCC | 0.0703 |
| ACTCCGAT | 0.344 |
| CGGCAATC | 0.185 |
| AGGTCCAC | -0.0841 |
| TGTCGGAA | 0.26 |
| GAGCAAGC | -0.168 |

| Sequence | PBM E-score |
| --- | --- |
| CCAATTCA | -0.261 |
| CCCCGTGC | 0.375 |
| GCGCGGCA | 0.237 |
| CACCGCCA | 0.408 |
| ATACCGAA | 0.242 |
| CTATGTCC | 0.232 |
| CGGTCACG | 0.149 |
| ACTCCGGC | 0.307 |
| GAGCCTCC | -0.123 |
| CCGTCGGA | 0.37 |
| CACGACGG | 0.168 |
| CCTTGGCA | -0.227 |
| AGCACTTA | -0.0929 |
| AAGTTCCG | 0.373 |
| ACTCCGCA | 0.259 |
| AAGCTCCT | -0.165 |
| GAGTTTAC | 0.115 |
| ACTCGGGG | 0.185 |
| AGGCAGTA | -0.205 |
| AGTGGCGG | 0.292 |
| CGTCTTAA | -0.0278 |
| CCGCCCCC | 0.335 |
| GGGTTTCA | 0.19 |
| ACGGGCAC | 0.105 |
